The values that follow come from paper PMC11062922 (Nature Chemical Biology, 2023).

Read-outs that look alike come from different tables or passages of the source.

Set-up in all cases: species or system human, MV4-11 + K-562 + COLO205 + SK-N-BE2 + OVCAR-8
Test [1] concerns CDKL5. The following applies: read-out: apparent Kd, n = 1.
Test [2] has as its system MAPK11. As to conditions: read-out: apparent Kd; compound concentrations: 100 nM and 1000 nM (sheet 'Samples'), CATDS: 0.67677633408210103; n = 1.
Test [3] has as its system MAPK14. As to conditions: read-out: apparent Kd, n = 1.
For test [4], the system named is MAPKAPK2. The following applies: read-out: apparent Kd, n = 1.
Test [5] deals with MTHFD1. As to conditions: read-out: apparent Kd; compound concentrations:100 nM and 1000 nM (sheet 'Samples'); n = 1.
The subject of test [6] is PLK1. As to conditions: read-out: apparent Kd, compound concentrations: 100 nM and 1000 nM (sheet 'Samples'), n = 1.
Test [7] has as its system CSNK1D. The following applies: read-out: apparent Kd, n = 1.
In test [8] the test system is CSNK1E. The following applies: read-out: apparent Kd, n = 1.
Test [9] has as its system DYRK1A. The following applies: read-out: apparent Kd; compound concentrations: 100 nM and 1000 nM (sheet 'Samples'), CATDS: 0.124378507371426; n = 1.
In test [10] the test system is LATS1. As to conditions: read-out: apparent Kd; compound concentrations: 100 nM and 1000 nM (sheet 'Samples'), CATDS: 0.13446121771830499; n = 1.
Test [11] concerns NNT. The following applies: read-out: apparent Kd; compound concentrations: 100 nM and 1000 nM (sheet 'Samples'), CATDS: 0.14488734368084999; n = 1.
The subject of test [12] is PKN2. The following applies: read-out: apparent Kd; compound concentrations: 100 nM and 1000 nM (sheet 'Samples'), CATDS: 0.15546286258013101; n = 1.
Test [13] concerns RPS6KB1. The following applies: read-out: apparent Kd; compound concentrations: 100 nM and 1000 nM (sheet 'Samples'), CATDS: 0.17749177686381501; n = 1.
For test [14], the system named is CLK1. The following applies: read-out: apparent Kd; compound concentrations: 100 nM and 1000 nM (sheet 'Samples'), CATDS: 0.27992821641946602; n = 1.
Test [15] has as its system CLK4. The following applies: read-out: apparent Kd; compound concentrations: 100 nM and 1000 nM (sheet 'Samples'), CATDS: 0.21204627821104199; n = 1.
Test [16] deals with FER. As to conditions: read-out: apparent Kd; compound concentrations: 100 nM and 1000 nM (sheet 'Samples'), CATDS: 0.14947425083021301; n = 1.
Test [17] deals with IGF1R. As to conditions: read-out: apparent Kd; compound concentrations: 100 nM and 1000 nM (sheet 'Samples'), CATDS: 0.12946189122978499; n = 1.
The subject of test [18] is INSR. As to conditions: read-out: apparent Kd; compound concentrations: 100 nM and 1000 nM (sheet 'Samples'), CATDS: 0.154401741124819; n = 1.
Test [19] concerns MAPK10. As to conditions: read-out: apparent Kd; compound concentrations: 100 nM and 1000 nM (sheet 'Samples'), CATDS: 0.188105641093985; n = 1.
Test [20] relates to MAPK9. The following applies: read-out: apparent Kd; compound concentrations: 100 nM and 1000 nM (sheet 'Samples'), CATDS: 0.212522711291111; n = 1.
Test [21] relates to IARS. The following applies: read-out: apparent Kd; compound concentrations:100 nM and 1000 nM (sheet 'Samples'); n = 1.
Test [22] relates to NQO1. The following applies: read-out: apparent Kd; compound concentrations:100 nM and 1000 nM (sheet 'Samples'); n = 1.
Where [23] appears, read: compound concentrations:100 nM and 1000 nM (sheet 'Samples').

For the compound `Cl.Nc1c(C(=O)c2cccc(-c3ccncc3)c2)cnn1-c1ccc(F)cc1F` [RO1166300-001], the potency estimated from few doses in test [1] (compound concentrations: 100 nM and 1000 nM (sheet 'Samples'), CATDS: 0.17547829897004599) is 1.83 µM; in [2], 0.0823 µM; in [3] (compound concentrations: 100 nM and 1000 nM (sheet 'Samples'), CATDS: 0.205012911986655) it was 1.06 µM; in test [4] (compound concentrations: 100 nM and 1000 nM (sheet 'Samples'), CATDS: 0.2534240729319), 0.584 µM.

As for `COc1cc2ncn(-c3cc(OCc4ccccc4C(F)(F)F)c(C(N)=O)s3)c2cc1OC` [GW843682X], the potency estimated from few doses in test [1] (setting [23]) is 2.33 µM; in test [5], 1.71 µM; in test [6] (CATDS: 0.37737970121019898), 1.4 µM.

Regarding `CCc1nccc2c1nc(-c1nonc1N)n2CC` [SB-751148], the potency estimated from few doses in test [7] (compound concentrations: 100 nM and 1000 nM (sheet 'Samples'), CATDS: 0.159181013373493) is 1.09 µM; in test [8] (compound concentrations: 100 nM and 1000 nM (sheet 'Samples'), CATDS: 0.120883925571631), 1.96 µM; in test [9], 1.83 µM; in test [10], 1.53 µM; in [11], 1.31 µM; in [12], 1.14 µM. In addition, the potency estimated from few doses in test [13] was 0.902 µM.

Take `N#Cc1ccc(Oc2nccc(-c3c(-c4ccc(F)cc4)ncn3C3CCNCC3)n2)cc1` [SB-242721]: the potency estimated from few doses is 0.71 µM in [7] (setting [23]), 1.74 µM in [8] (setting [23]), 0.844 µM in test [3] (setting [23]) and 0.496 µM in test [4] (setting [23]).

As for `CNC(=O)c1ncccc1Nc1nc(Nc2cc3c(cc2OC)CCCN3C(=O)CN(C)C)nc2[nH]ccc12` [GSK2220400A], the potency estimated from few doses is 0.321 µM in [14]; 0.504 µM in test [15]; 1.02 µM in test [16]; 1.5 µM in test [17]; 0.949 µM in [18]; 1.07 µM in test [6] (CATDS: 0.14661258796571799).

Turning to `Fc1ccc(-c2ncn(CCCN3CCOCC3)c2-c2ccncc2)cc1` [SB-210313], the potency estimated from few doses in test [7] (compound concentrations: 100 nM and 1000 nM (sheet 'Samples'), CATDS: 0.19836678982407999) was 1.23 µM; in [8] (compound concentrations: 100 nM and 1000 nM (sheet 'Samples'), CATDS: 0.16080040098047499), 2.02 µM; in [19] it was 1.38 µM; in test [3] (compound concentrations: 100 nM and 1000 nM (sheet 'Samples'), CATDS: 0.26893269490410898), 0.706 µM; in [20], 1.07 µM.

`Fc1ccc(-c2ncn(C3CCNCC3)c2-c2ccnc(Oc3ccc(Oc4ccccc4)cc3)n2)cc1` [SB-245392]: the potency estimated from few doses in test [7] (setting [23]) is 0.616 µM; in test [8] (setting [23]) it was 1.2 µM; in [21] it was 2.11 µM; in test [3] (setting [23]), 0.571 µM; in test [22], 1.71 µM.

On to `CCc1cccc(NC(=O)Nc2ccc(Oc3ccc4nc(NC(=O)OC)[nH]c4c3)cc2)c1` [GW673715X], for which the potency estimated from few doses was 0.739 µM in [7] (compound concentrations: 100 nM and 1000 nM (sheet 'Samples'), CATDS: 0.27728092810056698); 1.27 µM in [8] (compound concentrations: 100 nM and 1000 nM (sheet 'Samples'), CATDS: 0.214439081495093); 1.03 µM in test [3] (compound concentrations: 100 nM and 1000 nM (sheet 'Samples'), CATDS: 0.234253056752116); 0.685 µM in [4] (compound concentrations: 100 nM and 1000 nM (sheet 'Samples'), CATDS: 0.28890607877709801).
